PubChem BioAssay (NCATS)
Records with an inconclusive call do not appear. A number with no mark means an inactive call. The source made the active and inactive calls. The call rests on the fitted dose curve; in most records, active means well fitted cell-killing curve with a large enough effect; inconclusive means small, poorly fitted or top-dose-only effect; inactive means flat fitted curve, though single readings scatter.

Assay: Cell Viability - LYMP2-025 (AID 976);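 on activity change, negative = cytotoxicity: plate controls were DMSO only for no effect and tetraoctylammonium bromide control for full effect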
Details: LYMP2-025 lymphoblastoid cell viability; series mostly up to 92.2 µM; activity change, negative = cytotoxicity: at the top concentration
Source text: NIH Chemical Genomics Center [NCGC]
NIH Molecular Libraries Screening Centers Network [MLSCN]
National Institutes of Environmental Health Sciences [NIEHS]
National Toxicology Program [NTP]
We have developed a 1536-well cell-based assay for quantitative high throughput screening (qHTS) against a number of cell lines to determine in vitro cytotoxicity of small molecules. This particular assay uses a human lymphoblastoid cell line (LYMP2-025) purchased from Coriell Institute for Medical Research.
NCGC Assay Protocol Summary:
The CellTiter-Glo luminescent cell viability assay (Promega) is a homogeneous method to measure the number of viable cells in culture. The end point readout of this assay is based on quantitation of intracellular ATP, an indicator of metabolic activity, using the luciferase reaction. Luciferase catalyzes the oxidation of beetle Luciferin to oxyluciferin and light in the presence of ATP. The luminescent signal is proportional to amount of ATP present.
Using the CellTiter-Glo luminescent cell viability assay, the amount of cellular ATP was measured in the lymphoblastoid cell line with complete culture medium following compound treatment for 24 hours. The assay was performed in opaque white Kalypsys 1536-well plates. In the screen, tetraoctylammonium bromide was used as positive control. Library compounds were measured for their ability to cause acute toxicity in the cell line, as reflected by a decrease in intracellular ATP levels, in a concentration-dependent manner. […] AC50 values were determined from concentration-response data modeled with the standard Hill equation.
qHTS protocol for CellTiter Glo lymphoblastoid cellular assay
[Step] [Parameter] [Value] [Description]
1. Reagent; 5 uL; 2500 lymphoblastoid cells/well
2. Time; 5 hr; 37 C incubation
4. Controls; 23 nL; Tetraoctylammonium bromide 6.4pM to 92 uM
5. Time; 24 hr; 37 C incubation
6. Reagent; 5 uL; CellTiter Glo reagent
7. Time; 30 min; Room Temperature
8. Detection; Luminescence; Viewlux plate reader
Keywords: cell viability, cytotoxicity, lymphoblastoid cell line, luminescence, NTPHTS, NTPHTS_NCGC, NIEHS, DSSTox, MLSMR, MLSCN, NIH Roadmap, qHTS, NCGC
Potency means the concentration at half of the fitted maximal effect.

| SMILES | activity change, negative = cytotoxicity | Potency |
| --- | --- | --- |
| C[C@H](CCC(=O)O)[C@H]1CC[C@H]2[C@@H]3CC[C@@H]4C[C@H](O)CC[C@]4(C)[C@H]3CC[C@]12C | -11.6% |  |
| Cc1ccc(N)c([N+](=O)[O-])c1 | -10.4% |  |
| CC12CCC(CC1=O)C2(C)C (stereo not given) | 0.465% |  |
| O=C(O)CC(C(=O)O)C(CC(=O)O)C(=O)O (stereo not given) | -9.83% |  |
| C=CC(=C)CCC=C(C)C | -8.58% |  |
| Clc1cc(Cl)c(Cl)cc1Cl | -3.53% |  |
| c1ccc2c(c1)[nH]c1ccccc12 | -10.7% |  |
| COc1ccc(/C=C/c2cc(OC)cc(=O)o2)cc1 | -7.27% |  |
| NC1=NC(S)C2N=CN=C2N1 (stereo not given) |  | 3.16 µM (active) |
| O=C1c2ccccc2C(=O)C1c1ccc2ccccc2n1 | -22.6% |  |
| COc1c2ccoc2cc2oc(=O)ccc12 | -18.4% |  |
| CCC(C)c1ccccc1O (stereo not given) |  | inactive |
| Cc1ccc([N+](=O)[O-])c(C)c1 | -18.6% |  |
| CCCCCCCCCCCCCC(=O)O | -13.7% |  |
| COCC(=O)O | 1.93% |  |
| CCCCCCCCCCCC(=O)O |  | inactive |
| C=Cc1ccccc1Cl | 5.67% |  |
| C=CC(=O)OCCOCCOCCOCCOC(=O)C=C |  | 25.1 µM (active) |
| C=CCOC(=O)c1ccccc1C(=O)OCC=C | -56.4% |  |
| Clc1cc(Cl)c(Cl)c(Cl)c1Cl | -6.34% |  |

| SMILES | activity change, negative = cytotoxicity | Potency |
| --- | --- | --- |
| O=S(=O)(O)c1ccccc1 | -9.42% |  |
| OCCNCCO | -4.22% |  |
| O[C@@H]([C@H](O)[C@@H](O)CBr)[C@@H](O)CBr | 8.47% |  |
| c1ccc2scnc2c1 | 10.4% |  |
| CCCCOCCO |  | inactive |
| CCCCCCCCO | 1.7% |  |
| O=C1CCc2ccccc2O1 | -7.41% |  |
| CCO | -5.84% |  |
| O=C(O)c1ccc(O)cc1O |  | inactive |
| COC(=O)CCCCC(=O)OC | -3.28% |  |
| O=C(O)c1ccccc1 | -11% |  |
| CCCN(CCC)C(=O)SCC | 7.73% |  |
| Cc1ccc([N+](=O)[O-])cc1N | -9.7% |  |
| CCO[Si](CCCN)(OCC)OCC | -4.86% |  |
| CC(C)=CCCC(C)CCO (stereo not given) | -8.49% |  |
| CC1=C2[C@H](/C=C(\C)C(=O)O)CC[C@@H](C)[C@H]2CC1 | -10.5% |  |
| O=C(/C=C/c1ccc(O)c(O)c1)O[C@@H](C(=O)O)[C@@H](OC(=O)/C=C/c1ccc(O)c(O)c1)C(=O)O | -7.92% |  |
| O=[N+]([O-])c1cccc(Cl)c1Cl | 1.24% |  |
| c1ccc2c(c1)c1cccc3ccc4cccc2c4c31 | -4.9% |  |
| CCCCCCCCCCCCCCC1CO1 (stereo not given) | -4.91% |  |
